JMJD2A Tudor inh = inhibitors of human JMJD2A Tudor domain; O75164; AlphaScreen JMJD2A-Tudor / H3K4me3 peptide binding; Potency, µM (series often up to 114 µM), without a hit: at the highest dose activity change, negative = inhibition, usual class: inhibitors; 390,000 tested, 4.4% active; AID 504339; note: % is set by controls: 0 for no effect and ±100 for the full control effect; nearly all actives have a fitted effect of over 50% in size
L3MBTL1 inh = inhibitors of human L3MBTL1 | AID 485360 | Q9Y468 | 230,000 tested, 0.66% active | AlphaScreen L3MBTL1–H3K9me1 peptide binding | Potency, µM (top dose mostly 57.1 µM), for inactives: top-dose activity, negative = inhibition, hits mostly inhibitors; note: % is set by controls: 0 for no effect and ±100 for the full control effect; nearly all actives have a fitted effect of over 60% in size
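First, the protein-peptide complex forms for 30 min at room temperature (L3MBTL1 50 nM, biotinylated H3K9me1 peptide 75 nM). Next, compounds are pin-transferred and incubated 30 min. Finally, AlphaScreen beads are added and read after 30 min.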
Sfp inh = inhibitors of Bacillus subtilis Sfp phosphopantetheinyl transferase; 310,000 tested, 3.5% active; Q9F4F7; Biochemical Sfp PPTase activity, qHTS; Potency, µM, for the others: largest response in the series, negative = inhibition, most hits filed as inhibitors; AID 1490;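 note: the enzyme is Sfp with the accession as filed and its product quenches rhodamine fluorescence; 0% = enzyme reaction without inhibitor and -100% = no enzyme wells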
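Fluorescence-quenching assay: 15 nM Sfp-PPTase preincubated 15 min at room temperature with compound, then 5 uM rhodamine-CoA and 12.5 uM BHQ-2-labelled YbbR peptide added. Fluorescence (ex 525/em 598 nm) read at start and after 30 min; difference gives rate.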
G9a block = blocks human histone lysine methyltransferase G9a; Q96KQ7; G9a H3K9 monomethylation, AlphaScreen, 2 h; Potency, µM (highest dose often 102 µM), inactives show at the highest dose activity, negative = inhibition, usual class: inhibitors; 350,000 tested, 8.8% active; note: % is set by controls: 0 for no effect and ±100 for the full control effect; nearly all actives have a fitted effect of over 75% in size
Target sequence (Q96KQ7 913-1193 limits assumed): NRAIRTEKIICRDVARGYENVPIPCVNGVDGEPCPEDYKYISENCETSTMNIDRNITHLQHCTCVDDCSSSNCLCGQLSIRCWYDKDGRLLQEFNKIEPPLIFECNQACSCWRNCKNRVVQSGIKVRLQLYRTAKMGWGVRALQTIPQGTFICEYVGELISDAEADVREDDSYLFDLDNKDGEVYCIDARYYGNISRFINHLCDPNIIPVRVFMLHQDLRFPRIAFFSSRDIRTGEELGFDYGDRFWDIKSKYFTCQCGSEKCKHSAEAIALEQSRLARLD
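AlphaScreen read-out: biotin-H3K9 peptide (500 nM) methylation by 20 nM enzyme with 20 uM SAM, 2 h at room temperature after 15 min compound preincubation; anti-monomethyl H3K9 antibody plus donor/acceptor beads, 10 min dark.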
HP1b chromo inh = inhibitors of HP1-beta chromodomain binding to methylated histone tails; AlphaScreen HP1-beta / biotin-H3K9me3 peptide binding; Potency, µM (top dose mostly 114 µM), for inactives: top-dose activity change, negative = inhibition, actives largely listed as inhibitors; 390,000 tested, 0.56% active; AID 540317; note: nearly all actives have a fitted effect of over 70% in size
Target sequence (P83916 whole entry, looked up): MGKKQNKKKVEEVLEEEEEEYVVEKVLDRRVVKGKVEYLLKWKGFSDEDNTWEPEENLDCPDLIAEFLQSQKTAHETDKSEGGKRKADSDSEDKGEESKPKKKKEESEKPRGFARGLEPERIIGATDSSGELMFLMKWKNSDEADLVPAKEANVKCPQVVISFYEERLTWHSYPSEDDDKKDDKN
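HP1-beta protein (50 nM final) preincubated 30 min at room temperature with biotinylated H3(1-18)K9me3 peptide (50 nM) in PBS pH 7.4, 0.01% Tween-20, then compound added for 30 min. AlphaScreen streptavidin donor/nickel chelate acceptor beads (10 ug/mL final), 30 min dark, luminescence read.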
BAZ2B inh = blocks human BAZ2B; Q9UIF8; AlphaScreen BAZ2B-H3K14Ac peptide displacement; Potency, µM (series often up to 114 µM), for inactives: at the top dose activity change, negative = inhibition, most hits filed as inhibitors; 360,000 tested, 4.4% active; note: % is set by controls: 0 for no effect and ±100 for the full control effect; nearly all actives have a fitted effect of over 60% in size
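AlphaScreen displacement of biotin-H3(5-23)K14Ac peptide (50 nM final) from BAZ2B (50 nM final) in PBS pH 7.4, 0.01% Tween-20; complex preformed 30 min RT, then compounds (top 110 uM) 30 min RT, beads 20 min dark.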
Numbers without * were called inactive; ? = inconclusive; . = not tested or not shown; ! = repeats disagree; [ ] = remark or other dose. Rows were chosen to be rich in hits. Some 12% of all compounds tested hit in one or more screens of this group. Calls come from the whole dose curve; as a rule, active = well fitted curve in the direction sought with a large enough effect; inconclusive = small, poorly fitted or top-dose-only effect, or another doubt; inactive = no such curve, though single readings can be large; an effect the other way counts as inactive or inconclusive. Potency is the fitted concentration of half-maximal effect.

SMILES	JMJD2A Tudor inh	L3MBTL1 inh	Sfp inh	G9a block	HP1b chromo inh	BAZ2B inh
Cc1cccc(NC(=O)CN2C(=O)CCSc3ccc(S(=O)(=O)N4CCOCC4)cc32)c1C	50.1µM*	.	21.8%	-5.1%[59 µM]	-16.9%	-33.8%
N#Cc1c(NC(=O)c2ccccc2)sc2c1CCCCC2	-11.6%	5.6%	0.9%	10.9%[59 µM]	9.2%	13.2%
CCOC(=O)C1(CCc2ccccc2)CCN(C(=O)[C@@H]2C[C@@H](C)NC(=S)N2)CC1	-20.6%	2.4%	-26.8%	44.7µM*	10.9%	-3.7%
O=C(c1ccncc1)N1C2C=CC(C2)C1(C(F)(F)F)C(F)(F)F (stereo unspecified)	.	-8.9%	-9.5%	?	.	21.9%
CCOC(=O)c1cnc(-n2nc(C)cc2C)nc1NC	-34.3%	-3.4%	?	44.7µM*	15.4%	3.0%
COc1ccc(NS(=O)(=O)c2nnc(NC(=O)c3ccccc3F)s2)cc1	-5.0%	4.4%	33.1%	-28.7%[59 µM]	49.1%	?
Clc1ccc(Nc2nc(-c3ccncc3)cs2)cc1	-28.6%	.	.	.	-6.5%	.
CC1(C)CSC(=NCc2ccccc2)N1C(=O)c1cccc([N+](=O)[O-])c1	-19.3%	1.5%	-2.2%	12.9%	0.7%	-6.2%
O=C(CN1C(=O)NC2(CCCCC2)C1=O)N1CCN(S(=O)(=O)c2ccc(Cl)s2)CC1	-21.9%	-4.3%	.	17.8µM*	-6.2%	11.7%
NC(=S)c1ccc[n+]([C@@H]2O[C@@H](COP(=O)([O-])OP(=O)(O)OC[C@H]3O[C@@H](n4cnc5c(N)ncnc54)[C@H](OP(=O)(O)O)[C@@H]3O)C(O)C2O)c1 (stereo partly specified)	.	.	.	7.94µM*	.	.
CCS(=O)(=O)N1CCN(CC2CC3C=CC2C3)CC1 (stereo unspecified)	1.26µM*	.	-16.4%	11.2µM*	?	50.1µM*
Cc1cc(C)c2nc(NNC(=O)c3ccc(S(=O)(=O)N4CCc5ccccc5C4)cc3)sc2c1	?	?	-2.0%	39.8µM*	-4.2%	?
O=C1c2cc(Br)ccc2N(Cc2ccc(Br)cc2)S(=O)(=O)C1c1cc(Cl)c(Cl)cc1[N+](=O)[O-] (stereo unspecified)	35.5µM*	?	.	.	?	.
CC(OC(=O)Cn1cnc2c1c(=O)n(C)c(=O)n2C)C(=O)NC(C)c1ccc(Cl)cc1Cl (stereo unspecified)	-6.2%	-1.0%	.	-3.5%	22.9%	-9.7%
NS(=O)(=O)c1ccc(NC(=O)CCCCCN2C(=O)c3ccccc3C2=O)cc1	-4.1%	-0.2%	.	-35.0%	22.8%	-6.6%
CCN(CC)C(=O)Cn1nnc(-c2ccc(C)o2)n1	-11.1%	5.5%	-29.1%	3.98µM*	40.5%	-5.9%
COc1ccc(CNC(=O)CN(C(=O)c2csnn2)c2cccc(C(C)=O)c2)cc1	0.0%	.	13.1%	-1.9%	-9.3%	-2.2%
CCOc1ccc(NC(=O)NCCN2CCN(c3cc(Cl)ccc3C)CC2)cc1	-13.4%	.	.	-13.3%[59 µM]	18.6%	-10.2%
CC(=O)N1CCC[C@@]2(CCN(Cc3cc(C(F)(F)F)cc(C(F)(F)F)c3)C2)C1	.	.	6.2%	38.1%[12.7 µM]	.	.
CCOC(=O)c1cc(S(=O)(=O)N2CCN(c3cccc(C)c3C)CC2)[nH]n1	-30.7%	.	.	10µM*	-2.1%[57 µM]	?
O=C(Nc1ccc(-c2csc(Nc3ccc(Cl)cc3)n2)cc1)c1cccc(C(F)(F)F)c1	?	.	16.4%	-6.1%[12.7 µM]	3.8%	-29.0%
COc1cc(-c2nc(-c3ccc4c(c3)-c3ccccc3S4(=O)=O)c(-c3ccccc3)[nH]2)cc(OC)c1OC	-28.1%	.	0.2%	44.7µM*	18.1%	-2.5%
Cc1cc(=O)[nH]c(SCC(=O)Nc2ncc(S(=O)(=O)c3ccc([N+](=O)[O-])cc3)s2)n1	-25.0%	.	-4.0%	44.7µM*	?	-13.1%
CCOC(=O)N1CCC(=NNS(=O)(=O)c2cccc([N+](=O)[O-])c2)CC1	-6.6%	.	56.2µM*	?	29.6%	-4.4%
COc1ccc(Cc2noc(CN3CCCN(C4Cc5ccccc5C4)CC3)n2)cc1OC	-16.8%	-13.4%	0.3%	39.8µM*	33.2%	?
SMILES	JMJD2A Tudor inh	L3MBTL1 inh	Sfp inh	G9a block	HP1b chromo inh	BAZ2B inh
C=CCn1c(SCC(=O)NCC2CCCO2)nc2scc(-c3ccco3)c2c1=O (stereo unspecified)	-29.5%	?	-97.3%	?	-7.0%	?
Cn1c(=O)c2cn(-c3ccccc3)cc2n(C)c1=O	-28.7%	-6.6%	4.5%	32.7%[12.7 µM]	55.8%	-23.5%
COc1ccc(CNCc2ccncc2)cc1OC	-7.9%	2.8%	1.5%	-8.5%	62.1%	-7.2%
COc1ccc(S(=O)(=O)Nc2nnc(CC(C)(C)C)s2)cc1	4.8%	-3.6%	-2.9%	35.5µM*	4.3%	-29.9%
O=C(NCC(c1cccs1)S(=O)(=O)c1cccs1)c1cccc(F)c1 (stereo unspecified)	5.8%	.	.	-3.1%[59 µM]	7.0%	0.4%
Cc1cc(NC(=O)CCC(=O)N(CC(=O)NC2CCCC2)Cc2ccc3c(c2)OCO3)no1	-4.2%	1.9%	5.8%	50.1µM*	16.2%	-35.1%
CC(C(=O)Nc1ccccc1C(F)(F)F)N1CCN(C)CC1 (stereo unspecified)	25.1µM*	9.0%[2.29 µM]	-20.3%	3.1%[0.501 µM]	?	79.4µM*
CCOc1ccc2nc(Cl)c(C3CC(c4ccccc4)=NN3C(=O)CCC(=O)O)cc2c1 (stereo unspecified)	-30.2%	.	.	10.8%[59 µM]	21.5%	-6.1%
CCCc1cc(=O)[nH]c(SCC(=O)NC2CC2)n1	0.0%	6.4%	.	.	42.9%	.
CNc1nc(OC)nc(N2CCOCC2)n1	1.7%	22.3%[11.4 µM]	30.4%	-2.5%[59 µM]	47.9%	4.5%
COc1ccc(NC(=O)Cn2nnc(C(=O)NCc3ccc4c(c3)OCO4)c2N)c(OC)c1	28.2µM*	.	-13.8%	7.2%[59 µM]	10.8%	-4.2%
CCCS(=O)(=O)N1CCN(CC2CC3C=CC2C3)CC1 (stereo unspecified)	-28.1%[11.4 µM]	-0.1%	-26.0%	5.62µM*	?	50.1µM*
CC1CCN(S(=O)(=O)c2ccc3nc(NCc4ccc(N(C)C)cc4)ccc3c2)CC1	14.1µM*	.	.	10µM*	?	35.5µM*
CC(C)n1c(=S)[nH]c2ccccc21	79.4µM*	.	79.4µM*	?	-18.6%	-21.8%
CCCN1C/C(=C/c2cccc([N+](=O)[O-])c2)C(=O)/C(=C/c2cccc([N+](=O)[O-])c2)C1	-25.3%	-1.0%	11.8%	?	-5.1%	?
CCn1c(=O)c(C(=O)CN2c3ccccc3CC2C)c(N)n(Cc2ccccc2)c1=O (stereo unspecified)	?	-18.0%	6.6%	22.4µM*	?	35.5µM*
CC1CN(C(=O)CCc2cc(C(C)(C)C)c(O)c(C(C)(C)C)c2)CC(C)O1 (stereo unspecified)	-12.3%	.	6.4%	77.2%	51.5%	1.3%
Cc1ccccc1-n1nnnc1SC(C)C(=O)Nc1ccc(N2CCN(C)CC2)cc1 (stereo unspecified)	?	.	11.8%	-8.0%[12.7 µM]	-1.2%	?
C/C(CC(=O)Nc1cccc2c1CCCC2)=N\NC(=O)c1ccccc1N	-20.9%	-0.9%	-1.7%	9.8%[2.33 µM]	6.2%	13.2%

Screens (PubChem BioAssay)
